This is part of a sample that, as a whole, favours compounds with a hit. Of some 83,000 tested, about 20% had one in any assay.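 Assay: single dose, 48 h. Readout: percent growth (0 = no net growth; negative = cell death). Active: <10.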 Active and inactive are the calls of the source.
Assays:
Assay in all cases: NCI-60 one-dose screen, 48 h (100 = growth as untreated, 0 = no growth, -100 = all killed)
Conditions in all cases: 10 µM unless noted
HCT-15 colon = system: HCT-15 colon
HT29 colon = system: HT29 colon
SNB-75 CNS = system: SNB-75 CNS
SNB-19 CNS = system: SNB-19 CNS
U251 CNS = system: U251 CNS
PC-3 prostate = system: PC-3 prostate
SK-MEL-5 melanoma = system: SK-MEL-5 melanoma
UACC-62 melanoma = system: UACC-62 melanoma
SK-MEL-28 melanoma = system: SK-MEL-28 melanoma
SK-MEL-2 melanoma = system: SK-MEL-2 melanoma
EKVX NSCLC = system: EKVX NSCLC
SN12C renal = system: SN12C renal
UO-31 renal = system: UO-31 renal
TK-10 renal = system: TK-10 renal
ACHN renal = system: ACHN renal
CAKI-1 renal = system: CAKI-1 renal
A498 renal = system: A498 renal
CCRF-CEM leukemia = system: CCRF-CEM leukemia
LOX IMVI melanoma = system: LOX IMVI melanoma
MOLT-4 leukemia = system: MOLT-4 leukemia

Measured: growth

CCCn1nc(-c2ccccc2)c2c(-c3ccccc3)onc2c1=O
inactive: HCT-15 colon 61.8% | HT29 colon 43.1% | SNB-75 CNS 53% | SNB-19 CNS 77.2% | U251 CNS 72.9% | PC-3 prostate 73% | SK-MEL-5 melanoma 79.7% | UACC-62 melanoma 53.8% | SK-MEL-28 melanoma 95.5% | SK-MEL-2 melanoma 57.8% | EKVX NSCLC 78.9% | SN12C renal 82.1% | UO-31 renal 68.8% | TK-10 renal 106% | ACHN renal 94.1% | CAKI-1 renal 85.9% | A498 renal 68.9% | CCRF-CEM leukemia 68.7%

Cc1cnc(Nc2ccc(OCCN3CCCC3)cc2)nc1NCc1ccco1
inactive: HCT-15 colon 74.6% | HT29 colon 50.7% | SNB-75 CNS 33.3% | SNB-19 CNS 94.4% | U251 CNS 65.8% | PC-3 prostate 72% | SK-MEL-5 melanoma 81.7% | UACC-62 melanoma 86.9% | SK-MEL-28 melanoma 103% | SK-MEL-2 melanoma 97.9% | EKVX NSCLC 71.5% | SN12C renal 68.5% | UO-31 renal 47.8% | TK-10 renal 79.4% | ACHN renal 79.4% | CAKI-1 renal 62.5% | CCRF-CEM leukemia 72.7%

c1ccc([P+](CCCc2n(Cc3ccc4ccccc4c3)c3ccccc3[n+]2Cc2ccc3ccccc3c2)(c2ccccc2)c2ccccc2)cc1
inactive: HCT-15 colon 85.5% | HT29 colon 23.9% | SNB-75 CNS 91% | SNB-19 CNS 38.5% | U251 CNS 46.5% | PC-3 prostate 67.5% | UACC-62 melanoma 37.8% | LOX IMVI melanoma 13.8% | SK-MEL-28 melanoma 37.1% | SK-MEL-2 melanoma 100% | EKVX NSCLC 59.4% | SN12C renal 55% | UO-31 renal 61.2% | TK-10 renal 89.2% | ACHN renal 81.4% | CAKI-1 renal 79.9% | A498 renal 67.2% | CCRF-CEM leukemia 43.2% | MOLT-4 leukemia 57.6%

COC(=O)c1ccc(CSc2nnc(-c3ccncc3)o2)cc1
inactive: HCT-15 colon 108% | HT29 colon 109% | SNB-75 CNS 81.9% | SNB-19 CNS 110% | U251 CNS 104% | PC-3 prostate 87.5% | SK-MEL-5 melanoma 112% | UACC-62 melanoma 97.5% | SK-MEL-28 melanoma 107% | SK-MEL-2 melanoma 102% | EKVX NSCLC 101% | SN12C renal 96.2% | UO-31 renal 79.7% | TK-10 renal 116% | ACHN renal 100% | CAKI-1 renal 90.3% | A498 renal 120% | CCRF-CEM leukemia 99.3%

C=C(C)[C@@H]1CC[C@]2(CN)CC[C@]3(C)[C@H](CC[C@@H]4[C@@]5(C)CCC(N)[C@@](C)(CO)[C@@H]5CC[C@]43C)[C@@H]12 (some centres undefined)
active: HCT-15 colon -47.6% | HT29 colon -60.6% | SNB-19 CNS -10.5% | U251 CNS -93.8% | PC-3 prostate 6.4% | SK-MEL-5 melanoma -97.2% | UACC-62 melanoma -79.6% | SK-MEL-28 melanoma -94.2% | SN12C renal -69.3% | TK-10 renal -86.3% | ACHN renal -77.7% | CAKI-1 renal -15.7% | CCRF-CEM leukemia -44.8%
inactive: SNB-75 CNS 75.6% | EKVX NSCLC 21.3% | UO-31 renal 65.8% | A498 renal 81.4%

COc1ccc(-n2sc(=O)n(Cc3ccc(COC(=O)C(C)c4ccc(CC(C)C)cc4)cc3)c2=O)cc1 (centres undefined)
inactive: HCT-15 colon 36.3% | HT29 colon 22% | SNB-75 CNS 46.7% | SNB-19 CNS 80.5% | U251 CNS 75.3% | PC-3 prostate 61.7% | UACC-62 melanoma 55.2% | SK-MEL-28 melanoma 52.8% | SK-MEL-2 melanoma 89.7% | EKVX NSCLC 77.4% | SN12C renal 23.4% | TK-10 renal 10.1% | CAKI-1 renal 30.9% | A498 renal 83.3%
active: LOX IMVI melanoma -75.9% | UO-31 renal -6.91% | ACHN renal -44.4% | CCRF-CEM leukemia -22.2% | MOLT-4 leukemia -18.3%

Cc1cc(N(CCCNc2ccnc3cc(Cl)ccc23)Cc2ccccn2)nc(N2CCOCC2)n1
inactive: HCT-15 colon 87.3% | HT29 colon 56% | SNB-75 CNS 69.2% | SNB-19 CNS 93.9% | U251 CNS 94.8% | PC-3 prostate 74% | SK-MEL-5 melanoma 105% | UACC-62 melanoma 106% | SK-MEL-28 melanoma 106% | SK-MEL-2 melanoma 97.9% | EKVX NSCLC 89.5% | SN12C renal 95.6% | UO-31 renal 63.9% | TK-10 renal 110% | ACHN renal 101% | CAKI-1 renal 87.8% | A498 renal 92.5% | CCRF-CEM leukemia 86%

C=C1c2c(C)nn(-c3ccc(N)cc3)c2N(C)C23CC1C1(C)c4c(C)nn(-c5ccc(N)cc5)c4N(C)C(C)(CC12)C3 (centres undefined)
inactive: HCT-15 colon 38.5% | HT29 colon 61.7% | SNB-75 CNS 109% | SNB-19 CNS 80.7% | U251 CNS 79.1% | PC-3 prostate 53.1% | SK-MEL-5 melanoma 52.9% | UACC-62 melanoma 77.1% | SK-MEL-28 melanoma 85.1% | SK-MEL-2 melanoma 79.2% | EKVX NSCLC 52.3% | SN12C renal 89.5% | UO-31 renal 51% | TK-10 renal 76.2% | ACHN renal 58.9% | CAKI-1 renal 76.6% | A498 renal 89.4% | CCRF-CEM leukemia 47.8%

CCCc1nc2ccccn2c1Nc1ccc(C(=O)NO)cc1
inactive: HCT-15 colon 89.8% | HT29 colon 92.7% | SNB-75 CNS 82.2% | SNB-19 CNS 85% | U251 CNS 95.9% | PC-3 prostate 83% | SK-MEL-5 melanoma 101% | UACC-62 melanoma 82.7% | SK-MEL-28 melanoma 95.7% | SK-MEL-2 melanoma 92.1% | EKVX NSCLC 100% | SN12C renal 86.5% | UO-31 renal 83.3% | TK-10 renal 94.7% | ACHN renal 91.8% | CAKI-1 renal 88.8% | A498 renal 87.3% | CCRF-CEM leukemia 74.2%

O=C1/C(=C/c2ccccc2[N+](=O)[O-])COc2ccc(O)c(O)c21
active: HCT-15 colon -11.8% | HT29 colon 5.22% | U251 CNS 2.61% | PC-3 prostate -0.516% | UACC-62 melanoma -86.6% | LOX IMVI melanoma -73.2% | SK-MEL-28 melanoma -13.6% | SK-MEL-2 melanoma 3.35% | EKVX NSCLC 7.9% | SN12C renal -29.1% | UO-31 renal -67.8% | TK-10 renal 3.34% | ACHN renal 3.22% | CAKI-1 renal 6.79% | CCRF-CEM leukemia -2.4% | MOLT-4 leukemia -8.56%
inactive: SNB-75 CNS 22.8% | SNB-19 CNS 26.5% | A498 renal 77.4%

C=C1c2c(C)nn(-c3ccc(O)cc3)c2N(C)C23C[C@@H]1C1(C)c4c(C)nn(-c5ccc(O)cc5)c4N(C)C(C)(C[C@H]12)C3 (some centres undefined)
inactive: HCT-15 colon 11.1% | HT29 colon 17.5% | SNB-75 CNS 64.2% | SNB-19 CNS 48.7% | U251 CNS 33% | PC-3 prostate 12.8% | SK-MEL-5 melanoma 11.4% | UACC-62 melanoma 32.7% | SK-MEL-28 melanoma 42.6% | SK-MEL-2 melanoma 44.3% | SN12C renal 30% | UO-31 renal 22.4% | TK-10 renal 57.3% | ACHN renal 24.6% | CAKI-1 renal 27.2% | A498 renal 34.8%
active: CCRF-CEM leukemia 4.13%

C=C(C)[C@@H]1CC[C@]2(CO)CC[C@]3(C)[C@H](CC[C@@H]4[C@@]5(C)C=C(C#N)C(=O)C(C)(C)[C@@H]5CC[C@]43C)[C@@H]12
active: HCT-15 colon 3.8% | HT29 colon 8.33% | U251 CNS 9.63% | PC-3 prostate 6.8% | UACC-62 melanoma -33% | SN12C renal 8.07% | UO-31 renal -8.85% | A498 renal -0.306% | CCRF-CEM leukemia 2.24%
inactive: SNB-75 CNS 52.1% | SNB-19 CNS 18.5% | SK-MEL-5 melanoma 12% | SK-MEL-28 melanoma 20.9% | SK-MEL-2 melanoma 30.1% | TK-10 renal 36.2% | ACHN renal 12% | CAKI-1 renal 22.8%

O=C1c2cccc3c(-c4ccc(-c5nc6c7ccccc7c7ccccc7c6[nH]5)cc4)ccc(c23)C(=O)N1CCN1CCNCC1
inactive: HCT-15 colon 40.9% | SNB-75 CNS 103% | SNB-19 CNS 103% | U251 CNS 62.1% | PC-3 prostate 66.6% | UACC-62 melanoma 106% | SK-MEL-28 melanoma 119% | SK-MEL-2 melanoma 105% | EKVX NSCLC 97% | SN12C renal 93.4% | UO-31 renal 94.2% | TK-10 renal 104% | ACHN renal 71.7% | CAKI-1 renal 91.4% | A498 renal 107% | CCRF-CEM leukemia 37.5% | MOLT-4 leukemia 53.4%
active: HT29 colon 5.47% | LOX IMVI melanoma -55.8%

COc1ccc(/C=C(\C#N)n2nnc3cc(F)c(F)cc32)c(OC)c1OC
inactive: HCT-15 colon 43.7% | HT29 colon 64.5% | SNB-75 CNS 82% | SNB-19 CNS 82.9% | U251 CNS 73.9% | PC-3 prostate 57.9% | SK-MEL-5 melanoma 60.5% | UACC-62 melanoma 58.6% | SK-MEL-28 melanoma 77.3% | SK-MEL-2 melanoma 79% | EKVX NSCLC 72.8% | SN12C renal 67% | UO-31 renal 52.4% | TK-10 renal 126% | ACHN renal 66.2% | CAKI-1 renal 87.7% | A498 renal 91% | CCRF-CEM leukemia 23.4%

CCCCS(=O)(=O)Oc1ccc(-c2nc(C)c(C(=O)OCC)s2)cc1C=O
inactive: HCT-15 colon 50.6% | HT29 colon 18.5% | SNB-75 CNS 89% | SNB-19 CNS 53.8% | U251 CNS 49.6% | PC-3 prostate 53.9% | UACC-62 melanoma 64.6% | LOX IMVI melanoma 28.3% | SK-MEL-28 melanoma 90% | SK-MEL-2 melanoma 97.2% | EKVX NSCLC 92.1% | SN12C renal 57.1% | UO-31 renal 57.7% | TK-10 renal 68.8% | ACHN renal 62.7% | CAKI-1 renal 63.7% | A498 renal 77.5% | CCRF-CEM leukemia 15.3% | MOLT-4 leukemia 32.1%

CC1=CC(=O)C(C(C)C)=CC1=Nc1cc(Br)c(O)c(Br)c1
inactive: HCT-15 colon 21% | HT29 colon 66.2% | SNB-75 CNS 27.1% | SNB-19 CNS 42.1% | SK-MEL-5 melanoma 13.9% | UACC-62 melanoma 22.7% | LOX IMVI melanoma 24% | SK-MEL-28 melanoma 42.6% | SK-MEL-2 melanoma 23.5% | EKVX NSCLC 44.1% | SN12C renal 36.3% | UO-31 renal 48.4% | TK-10 renal 93.2% | ACHN renal 57.8% | CAKI-1 renal 51.3% | MOLT-4 leukemia 23.8%
active: U251 CNS 5.45% | CCRF-CEM leukemia -1.08%
